Assay outcomes deposited in PubChem by Buhrlage Lab, Dana-Farber Cancer Institute and Novartis Institutes for BioMedical Research (Cambridge, Mass).
OTUD3 inh: inhibitors of human OTUD3 deubiquitinase; hit rate 0.7% among 47,000; Q5T2D3; purified OTUD3, Ub-rhodamine fluorescence, 2 h; inhibition, % at 25 µM; AID 1645858
USP17 inh: blocks human USP17 ubiquitin-rhodamine cleavage. A8MUK1. inhibition, % at 50 µM. purified USP17, Ub-rhodamine cleavage fluorescence, 3 h. AID 1645855. hit rate 6.5% among 47,000
Target sequence (A8MUK1 whole entry, looked up): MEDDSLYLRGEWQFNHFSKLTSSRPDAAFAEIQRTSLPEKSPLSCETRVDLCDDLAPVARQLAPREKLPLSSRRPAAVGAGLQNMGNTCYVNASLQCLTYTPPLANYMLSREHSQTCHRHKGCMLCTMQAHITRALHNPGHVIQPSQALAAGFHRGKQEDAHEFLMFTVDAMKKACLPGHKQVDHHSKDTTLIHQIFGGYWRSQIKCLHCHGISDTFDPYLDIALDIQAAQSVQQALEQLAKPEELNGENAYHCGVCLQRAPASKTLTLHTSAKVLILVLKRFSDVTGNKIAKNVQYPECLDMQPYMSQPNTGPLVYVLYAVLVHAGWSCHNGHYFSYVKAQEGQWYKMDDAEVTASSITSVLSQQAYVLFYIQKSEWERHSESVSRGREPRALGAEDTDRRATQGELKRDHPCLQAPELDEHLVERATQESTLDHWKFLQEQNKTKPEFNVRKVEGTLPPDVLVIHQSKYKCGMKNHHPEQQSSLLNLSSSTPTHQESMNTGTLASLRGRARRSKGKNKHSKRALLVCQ
USP28 block: blocks human USP28 ubiquitin-rhodamine cleavage | Q96RU2 | purified USP28, Ub-rhodamine cleavage fluorescence, 30 min | inhibition, % at 25 µM | hit rate 3% among 47,000
USP30 inh: inhibitors of human USP30 deubiquitinase; inhibition, % at 25 µM; Q70CQ3; purified USP30, Ub-rhodamine cleavage fluorescence; hit rate 5.3% among 47,000
The depositor's hits bear a star; nt = no result given. Rows were chosen to be rich in hits. Some 12% of all compounds tested hit in one or more screens of this group. Rule as the data show it: active = inhibition above about 30%; inactive = the rest.

SMILES | OTUD3 inh | USP17 inh | USP28 block | USP30 inh
O=C(CN(c1ccccc1)S(=O)(=O)c1ccccc1)Oc1ccc2ccccc2c1 | 3 | -3 | 7 | 21
O=C(/C=C/c1ccc(Br)cc1)N1CCc2ccccc2C1 | 2 | 35* | 0 | -9
CC1Cc2cc(S(=O)(=O)NCCN3CCCCCC3)ccc2N1C(=O)C1CC1 (stereo unspecified) | -3 | 2 | 39* | 5
O=C(NC(Cc1ccccc1)c1nc2ccccc2[nH]1)C1CC1 (stereo unspecified) | 5 | 54* | 11 | 1
Cc1cnc(C(=O)N2CCC[C@@H]3NC(=O)c4ccccc4OCC/C=C/C[C@@H]32)cn1 | 9 | 0 | 45* | -15
O=C(NC1CCCCC1)C(c1ccc(F)cc1)N(Cc1ccccc1)C(=O)CN1C(=O)c2ccccc2S1(=O)=O (stereo unspecified) | 9 | 7 | 15 | 45*
Cc1ccc(S(=O)(=O)N(C)c2ccccc2C(=O)NCc2ccc3c(c2)OCO3)cc1 | -1 | -9 | -9 | 3
CCc1nnc2c(NC(=O)Cc3ccc(OC)c(Cl)c3)cccn12 | 3 | -6 | 47* | -33
CS(=O)(=O)N1C[C@@H]2C(=O)NC3(CCN(C(=O)NCCc4ccccc4)CC3)[C@@H]2C1 | -3 | -6 | -5 | -7
CCn1cc(-c2nc(-c3ccccn3)no2)c(=O)c2cc(F)ccc21 | 13 | 58* | 14 | 23
CC(C)C(NC(=O)c1cc(=O)[nH]c2ccccc12)c1nc2ccccc2[nH]1 (stereo unspecified) | -66 | -103 | -95 | -344
CCN1CCN(c2ccc(NC(=O)COc3cccc(C)c3)cc2)CC1 | 7 | 19 | 12 | 32*
O=[N+]([O-])c1ccc2nc3c(c(-c4ccccc4)c2c1)CNCC3 | -11 | 48* | -5 | -14
CC[C@H](C)C[C@H]1CC[C@](O)([C@](C)(O)C(=O)N[C@@H]2C(=O)N3NCCC[C@@H]3C(=O)N(O)[C@@H](C)C(=O)NCC(=O)N3NCCC[C@H]3C(=O)N(O)[C@H](C)C(=O)O[C@H]2C(C)C)O[C@@H]1C | 73* | 41* | 48* | 61*
COCCCn1c(C)c(C)c(S(=O)(=O)c2ccccc2)c1NC(=O)c1ccccc1 | 2 | 1 | 1 | 0
Cc1cccc(N2C(=O)/C(=C\c3ccc4c(c3)OCO4)c3ccccc3C2=O)c1 | -7 | 42* | 8 | -14
COc1cc(C(C)=O)ccc1OCC(O)CNc1cc(Cl)ccc1C (stereo unspecified) | -10 | -3 | -13 | -14
COc1ccc(-c2nc(-c3ccccc3)[nH]c2S(=O)(=O)CC(=O)Nc2ccc(F)cc2)cc1 | 12 | 36* | 20 | 22
CN=C(N)NCCC[C@H](N)C(=O)O | 8 | 16 | 11 | 31*
Cc1nc2c(-c3ccccc3)noc2c(=O)n1CC(=O)O | 21 | 8 | 8 | 31*
COc1ccc(NC(=O)COC(=O)C2CC(=O)N(c3ccc(F)cc3)C2)cc1 (stereo unspecified) | -6 | -8 | 3 | -2
Cc1cc2c3c([nH]c2cc1S(=O)(=O)N1CCCCC1C)CCCC3=O (stereo unspecified) | 0 | 37* | 4 | -52
O=C(COC(=O)c1ccc(NS(=O)(=O)c2ccc(F)c(F)c2)cc1)Nc1ccc(OCc2ccccc2)cc1 | 5 | 7 | -5 | 1
Cc1ccccc1NC(=O)CNc1nc(Nc2ccccc2)nc(Nc2ccccc2)n1 | -2 | 65* | -4 | -3
COc1ccc(Cn2c(=O)sc3ccccc3c2=O)cc1 | 12 | 10 | 44* | 25
SMILES | OTUD3 inh | USP17 inh | USP28 block | USP30 inh
O=C1CC(c2ccc(Cl)cc2)c2c(nc(-c3ccccc3)[nH]c2=O)N1 (stereo unspecified) | 6 | 6 | -7 | -2
CCN1CC[C@@]2(C(=O)N(C)C)CCN(C(=O)Cc3cccc(OC)c3)CC[C@@H]12 | 12 | 1 | 6 | 24
CCn1cnc2c1c(=O)n(CC(=O)NCc1ccc3c(c1)OCO3)c(=O)n2Cc1ccccc1 | 14 | 37* | 8 | -71
CCOC(=O)c1ccc(N(C(=O)Cn2nnc3ccccc32)C(C(=O)NC(C)(C)C)c2cc(OC)c(OC)c(OC)c2)cc1 (stereo unspecified) | 15 | 30* | 8 | 30
Cc1ccc(C)c(S(=O)(=O)CCN2CCCC2c2cnn(C)c2)c1 (stereo unspecified) | -55 | -79 | -74 | -318
O=C(Cc1ccccc1)N1CCN(c2nc3ccc(Cl)cc3s2)CC1 | 16 | 17 | 9 | 33*
CCC(C(=O)Nc1ccc(C)c(Cl)c1)(C(F)(F)F)C(F)(F)F | 0 | 0 | 5 | 5
CCc1ccc(CNC(=O)c2cc3c(=O)[nH]c4ccccc4c3s2)cc1 | -1 | 0 | -13 | -13
CC(=O)c1ccc(S(=O)(=O)N(Cc2ccc(C(=O)NC3CC3)cc2)C2CC2)cc1 | 14 | 27 | 15 | 30*
Cc1cc(C)cc(NC(=O)Cc2csc(NC(=O)Nc3cccc(Cl)c3)n2)c1 | 17 | 12 | 24 | 32*
CCc1ccc(NC(=O)N2C[C@H]3CC[C@@]4(N=C(C)N(CC)C4=O)[C@H]3C2)cc1 | 10 | -9 | 1 | -4
CN1c2ccc(F)cc2C(=O)NC12CCN(C(=O)NCc1ccc(F)cc1)CC2 | 5 | 0 | 8 | 8
CC(C)c1ccc(N2CCN(Cc3ccc(F)cc3)C2=O)cc1 | 7 | 7 | 31* | 3
O=C(CN1CCN(c2nc3cc(Cl)ccc3s2)CC1)Nc1ccc(OC(F)(F)F)cc1 | 3 | 7 | 3 | 17
Cc1c(C(=O)NCc2cccc(F)c2)sc2ncnc(N3CCCC3)c12 | -1 | 5 | 5 | -1
CCOc1ccccc1NC(=O)CCCc1nc(-c2ccco2)no1 | 2 | 2 | nt | nt
Cc1ccc(NC(=O)CSc2nc3ncccc3[nH]2)c(C)c1 | -9 | -12 | -6 | -37
O=C(C(c1ccccc1)c1ccccc1)N1CCC(c2nc3c(nnn3Cc3c(F)cccc3Cl)c(=O)[nH]2)CC1 | 16 | 51* | 38* | 44*
O=C(NC1=C(C(=O)c2ccccc2)N(Cc2ccccc2)S(=O)(=O)c2ccccc21)c1ccc(F)cc1 | -155 | -33 | -215 | -431
COC(=O)c1cn(CC(=O)N2CCCc3ccccc32)c2ccccc12 | 16 | 41* | 12 | 17
Cn1c(=O)[nH]c(=O)c2c1nc1n(CCc3ccccc3)c(-c3ccccc3)cn21 | 0 | 54* | 5 | 50*
NC(=O)C1CCN(C(=O)c2nnn(-c3ccc(OC(F)(F)F)cc3)n2)CC1 | -1 | -2 | 0 | 12
Cc1cc(NC(=O)c2c3c(nc4ccccc24)CCN(Cc2ccccc2)C3)ccc1Br | -65 | -60 | -100 | -291
Cc1ccc(-n2nc(C(=O)Nc3ccc(C)cn3)c3ncn(C)c(=O)c32)cc1 | 36* | 75* | 27 | 26
Cc1cc(-c2cc3nc4c(c(=O)n3[nH]2)CN(Cc2ccc(C)o2)CC4)no1 | 13 | 46* | 19 | 2
SMILES | OTUD3 inh | USP17 inh | USP28 block | USP30 inh
Cc1noc(-c2c(C)[nH]c(C)c2S(=O)(=O)NC(C)c2ccccc2)n1 (stereo unspecified) | -8 | -5 | -4 | -5
C=C(C)[C@@H]1CC[C@]2(C(=O)O)CC[C@]3(C)[C@H](CC[C@@H]4[C@@]5(C)CC[C@H](O)C(C)(C)[C@@H]5CC[C@]43C)[C@@H]12 | 15 | 31* | 10 | 15
O=C(Nc1ccc(F)cc1)C1Nc2ccccc2S(=O)(=O)N1 (stereo unspecified) | 4 | 9 | 15 | -5
O=C(Cn1cnc(-c2noc(-c3ccncc3)n2)c1)N1CCN(c2ccc(F)cc2)CC1 | 5 | 16 | 4 | -4
O=C(CC1C(=O)N(C2CCCC2)c2nc3ccccc3n21)Nc1ccccc1 (stereo unspecified) | 9 | -2 | 14 | 10
Cc1ccc2[nH]c(=O)c(CN(Cc3cccnc3)S(=O)(=O)c3ccccc3)cc2c1 | 4 | -7 | -4 | 10
CNC(=O)c1cc(CC2CCCN(c3ccncn3)CC2)ncn1 (stereo unspecified) | -7 | -3 | -12 | -5
CCOc1cccc(NC(=O)c2ccc(S(=O)(=O)N3CCc4ccccc4C3)cc2)c1 | 19 | 53* | 21 | 41*
Cn1c(NC(=O)c2cccs2)c(-c2ccccn2)c(=O)c2ccccc21 | -12 | 23 | 0 | 8
O=C(c1cc(C2CC2)nn1-c1ccccc1)N1CCN(c2ccc(O)cc2)CC1 | -4 | 19 | 0 | 3
